Source: PubChem BioAssay (NCI)
Compounds without any hit were thinned out: in the full panel of roughly 83,000, 20% have a hit.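 Note: values are percent growth. 100 is the growth of untreated cells, values between 100 and 0 indicate rising inhibition; between -100 and 0 indicates cell death.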 Calls of active or inactive are those of the source. Rule for the calls: active = growth percent below 10; inactive = the rest.

Assays:
Test in all cases: NCI-60 one-dose screen, 48 h (100 = growth as untreated, 0 = no growth, -100 = all killed)
Conditions in all cases: 10 µM unless noted
DU-145 prostate = test system: DU-145 prostate
K-562 leukemia = test system: K-562 leukemia
MALME-3M melanoma = test system: MALME-3M melanoma
MDA-MB-231 breast = test system: MDA-MB-231 breast
RXF 393 renal = test system: RXF 393 renal
SF-268 CNS = test system: SF-268 CNS
SF-295 CNS = test system: SF-295 CNS
SF-539 CNS = test system: SF-539 CNS
UACC-257 melanoma = test system: UACC-257 melanoma
M14 melanoma = test system: M14 melanoma
HCT-15 colon = test system: HCT-15 colon
HT29 colon = test system: HT29 colon
SNB-75 CNS = test system: SNB-75 CNS
SNB-19 CNS = test system: SNB-19 CNS
U251 CNS = test system: U251 CNS
PC-3 prostate = test system: PC-3 prostate
SK-MEL-5 melanoma = test system: SK-MEL-5 melanoma
UACC-62 melanoma = test system: UACC-62 melanoma
LOX IMVI melanoma = test system: LOX IMVI melanoma
SK-MEL-28 melanoma = test system: SK-MEL-28 melanoma

Measured: growth

CC(=O)c1nc(Nc2ccc(C)cc2)sc1C
inactive: DU-145 prostate 102% | K-562 leukemia 97.6% | MALME-3M melanoma 113% | MDA-MB-231 breast 91.3% | RXF 393 renal 96.2% | SF-268 CNS 91% | SF-295 CNS 104% | SF-539 CNS 101% | UACC-257 melanoma 92.1% | M14 melanoma 97.1% | HCT-15 colon 94.1% | HT29 colon 105% | SNB-75 CNS 75% | SNB-19 CNS 93.1% | U251 CNS 95.8% | PC-3 prostate 93.1% | SK-MEL-5 melanoma 98.6% | UACC-62 melanoma 98.6% | LOX IMVI melanoma 100% | SK-MEL-28 melanoma 95.2%

O=c1[nH]nc(-c2ccccc2)c2c(-c3ccccc3)onc12
active: K-562 leukemia 9.89% | SF-539 CNS 0.0732% | SNB-75 CNS -5.82%
inactive: DU-145 prostate 25.1% | MALME-3M melanoma 37.2% | MDA-MB-231 breast 50.3% | RXF 393 renal 12.3% | SF-268 CNS 42% | SF-295 CNS 35.7% | UACC-257 melanoma 71.2% | M14 melanoma 45.4% | HCT-15 colon 32.2% | HT29 colon 22.2% | SNB-19 CNS 49.9% | U251 CNS 30.6% | PC-3 prostate 26.6% | SK-MEL-5 melanoma 11% | UACC-62 melanoma 34% | LOX IMVI melanoma 49.6% | SK-MEL-28 melanoma 69.8%

Oc1c(CN2CCCC2)cc(COCc2ccc(Br)cc2)c2cccnc12
active: K-562 leukemia 8.51% | MALME-3M melanoma -3.92% | MDA-MB-231 breast 5.06% | SF-539 CNS -23.5% | UACC-257 melanoma -29.5% | M14 melanoma -3.51% | HCT-15 colon -39.6% | U251 CNS -7.1% | SK-MEL-5 melanoma -15.1% | UACC-62 melanoma -22.4% | LOX IMVI melanoma -14.1%
inactive: DU-145 prostate 22.7% | RXF 393 renal 20% | SF-268 CNS 10.8% | SF-295 CNS 13% | HT29 colon 55% | SNB-75 CNS 24.5% | SNB-19 CNS 23.2% | PC-3 prostate 14.4% | SK-MEL-28 melanoma 24.2%

Cc1cc(=O)[nH]c(N=Nc2c(O)[nH]c3ccccc23)n1
inactive: DU-145 prostate 117% | K-562 leukemia 116% | MALME-3M melanoma 127% | MDA-MB-231 breast 97.2% | RXF 393 renal 117% | SF-268 CNS 105% | SF-295 CNS 114% | SF-539 CNS 105% | UACC-257 melanoma 112% | M14 melanoma 100% | HCT-15 colon 109% | HT29 colon 106% | SNB-75 CNS 105% | SNB-19 CNS 103% | U251 CNS 103% | PC-3 prostate 97.9% | SK-MEL-5 melanoma 103% | UACC-62 melanoma 106% | LOX IMVI melanoma 99.8% | SK-MEL-28 melanoma 111%

O=c1cc(C2NNC(=S)N2)c2ccc3ccccc3c2o1 (stereo not given)
inactive: DU-145 prostate 109% | K-562 leukemia 90.5% | MALME-3M melanoma 104% | MDA-MB-231 breast 96.3% | RXF 393 renal 87.4% | SF-268 CNS 102% | SF-295 CNS 100% | SF-539 CNS 94.1% | UACC-257 melanoma 116% | M14 melanoma 102% | HCT-15 colon 98.1% | HT29 colon 100% | SNB-75 CNS 105% | SNB-19 CNS 93.2% | U251 CNS 96.8% | PC-3 prostate 85.2% | SK-MEL-5 melanoma 96.8% | UACC-62 melanoma 86.3% | LOX IMVI melanoma 87.5% | SK-MEL-28 melanoma 114%

CC1O[C@@H](OC2[C@H](OC(=O)/C=C/c3ccc(O)c(O)c3)C(COC3O[C@H](C)C(O)C(O)[C@@H]3O)O[C@@H](OCCc3ccc(O)c(O)c3)[C@H]2O)[C@@H](O)C(O)[C@H]1O (stereo not given in full)
inactive: DU-145 prostate 106% | K-562 leukemia 105% | MALME-3M melanoma 88.1% | MDA-MB-231 breast 108% | RXF 393 renal 125% | SF-268 CNS 103% | SF-295 CNS 103% | SF-539 CNS 94.2% | UACC-257 melanoma 80.8% | M14 melanoma 97.1% | HCT-15 colon 100% | HT29 colon 100% | SNB-75 CNS 85.7% | SNB-19 CNS 107% | U251 CNS 99.4% | PC-3 prostate 99.9% | SK-MEL-5 melanoma 103% | UACC-62 melanoma 101% | LOX IMVI melanoma 102% | SK-MEL-28 melanoma 110%

COC(=O)[C@]12CC[C@@H](C)[C@H](C)[C@@H]1C1=CC[C@@H]3[C@@]4(C)C(C=O)=C[C@@](C)(COS(C)(=O)=O)[C@@H]4C(=O)C[C@@]3(C)[C@]1(C)CC2
inactive: DU-145 prostate 41.2% | K-562 leukemia 21.3% | MALME-3M melanoma 83.6% | MDA-MB-231 breast 37.2% | RXF 393 renal 73.8% | SF-268 CNS 40.2% | SF-295 CNS 37.3% | SF-539 CNS 65.7% | UACC-257 melanoma 52.6% | M14 melanoma 36.8% | HCT-15 colon 21.4% | HT29 colon 26.9% | SNB-75 CNS 38.7% | SNB-19 CNS 41.7% | U251 CNS 26% | PC-3 prostate 12% | SK-MEL-5 melanoma 63.8% | UACC-62 melanoma 38.6% | LOX IMVI melanoma 35.7% | SK-MEL-28 melanoma 74.2%

CNC(=O)CCN1CCN(CC/C=C2\c3ccccc3Sc3ccc(Cl)cc32)CC1
active: UACC-257 melanoma -30.9% | PC-3 prostate 8.82% | SK-MEL-28 melanoma -51.5%
inactive: DU-145 prostate 90.5% | K-562 leukemia 32.4% | MALME-3M melanoma 98% | MDA-MB-231 breast 102% | RXF 393 renal 21.6% | SF-268 CNS 77.5% | SF-295 CNS 98.5% | SF-539 CNS 97.3% | M14 melanoma 81.3% | HCT-15 colon 63.2% | HT29 colon 58.2% | SNB-75 CNS 74.3% | SNB-19 CNS 98.6% | U251 CNS 77.8% | SK-MEL-5 melanoma 79.6% | UACC-62 melanoma 60.4% | LOX IMVI melanoma 72%

C=C(C)[C@@H]1CC[C@]2(C(=O)NC3CCCCC3)CC[C@]3(C)[C@H](CC[C@@H]4[C@@]5(C)CCC(=O)C(C)(C)[C@@H]5CC[C@]43C)[C@@H]12
inactive: DU-145 prostate 104% | K-562 leukemia 84.2% | MALME-3M melanoma 84.2% | MDA-MB-231 breast 87.4% | RXF 393 renal 98.3% | SF-268 CNS 94.3% | SF-295 CNS 97.8% | SF-539 CNS 96.1% | UACC-257 melanoma 94.2% | M14 melanoma 97.7% | HCT-15 colon 97.1% | HT29 colon 85.7% | SNB-75 CNS 85.6% | SNB-19 CNS 84.2% | U251 CNS 84.9% | PC-3 prostate 60.1% | SK-MEL-5 melanoma 95.9% | UACC-62 melanoma 76.9% | LOX IMVI melanoma 92.2% | SK-MEL-28 melanoma 97.1%

O=c1c2c3c(sc2nc(N/N=C/c2ccc(Br)cc2)n1Cc1ccccc1)CCCC3
inactive: DU-145 prostate 81.6% | K-562 leukemia 79.9% | MALME-3M melanoma 91.6% | MDA-MB-231 breast 50.2% | RXF 393 renal 73.2% | SF-268 CNS 68.4% | SF-295 CNS 34.3% | SF-539 CNS 50% | UACC-257 melanoma 78.9% | M14 melanoma 75.8% | HCT-15 colon 78.1% | HT29 colon 101% | SNB-75 CNS 106% | SNB-19 CNS 76.4% | U251 CNS 70.3% | PC-3 prostate 70.2% | SK-MEL-5 melanoma 87.2% | UACC-62 melanoma 88.7% | LOX IMVI melanoma 73% | SK-MEL-28 melanoma 120%

O=C(CSc1nccc(Nc2ccc(S(=O)(=O)Nc3nccs3)cc2)n1)c1ccc(F)cc1
inactive: DU-145 prostate 105% | K-562 leukemia 113% | MALME-3M melanoma 103% | MDA-MB-231 breast 113% | RXF 393 renal 112% | SF-268 CNS 105% | SF-295 CNS 103% | SF-539 CNS 100% | UACC-257 melanoma 96.5% | M14 melanoma 101% | HCT-15 colon 98.1% | HT29 colon 106% | SNB-75 CNS 94% | SNB-19 CNS 100% | U251 CNS 102% | PC-3 prostate 96.1% | SK-MEL-5 melanoma 98.7% | UACC-62 melanoma 94.5% | LOX IMVI melanoma 97.5% | SK-MEL-28 melanoma 106%

O=C(NCCc1ccc(O)c(O)c1)C12CC3CC(CC(C3)C1)C2
inactive: DU-145 prostate 101% | K-562 leukemia 92.6% | MALME-3M melanoma 107% | MDA-MB-231 breast 85.5% | RXF 393 renal 101% | SF-268 CNS 89.6% | SF-295 CNS 128% | SF-539 CNS 80.4% | UACC-257 melanoma 98.8% | M14 melanoma 103% | HCT-15 colon 91.8% | HT29 colon 102% | SNB-75 CNS 82% | SNB-19 CNS 98.5% | U251 CNS 101% | PC-3 prostate 73.5% | SK-MEL-5 melanoma 96% | UACC-62 melanoma 90.3% | LOX IMVI melanoma 89.1% | SK-MEL-28 melanoma 104%

COc1ccc2c(c1)[nH]c(=O)c1c3cccnc3cn21
active: DU-145 prostate 9.39% | SF-295 CNS -6.51% | SF-539 CNS 8.85% | HT29 colon 8.6% | SK-MEL-5 melanoma -33.6%
inactive: K-562 leukemia 17.4% | MALME-3M melanoma 62.6% | MDA-MB-231 breast 28.9% | RXF 393 renal 37% | SF-268 CNS 27.3% | UACC-257 melanoma 64.5% | M14 melanoma 16.2% | HCT-15 colon 13.7% | SNB-75 CNS 40.5% | SNB-19 CNS 32.7% | U251 CNS 15.6% | PC-3 prostate 22% | UACC-62 melanoma 16.5% | LOX IMVI melanoma 33.1% | SK-MEL-28 melanoma 70.8%

COc1cccc(-c2nn(-c3ccccc3)cc2-c2ccnc(NCCCNC(=O)c3ccc(F)cc3)c2)c1
active: SK-MEL-5 melanoma 6.09%
inactive: DU-145 prostate 65.5% | K-562 leukemia 16.9% | MALME-3M melanoma 48.2% | MDA-MB-231 breast 51.3% | RXF 393 renal 56.3% | SF-268 CNS 53.7% | SF-295 CNS 36.5% | SF-539 CNS 68.3% | UACC-257 melanoma 42.3% | M14 melanoma 20.3% | HCT-15 colon 24.9% | HT29 colon 11.7% | SNB-75 CNS 46.2% | SNB-19 CNS 67.2% | U251 CNS 36.4% | PC-3 prostate 27.1% | UACC-62 melanoma 40.1% | LOX IMVI melanoma 55.7% | SK-MEL-28 melanoma 58.7%
